# Screening results: PubChem BioAssay, several laboratories
# An excerpt weighted towards active compounds, which were near 2.2% of everything screened.
# LGR2 antag – inhibitors of bursicon-induced Drosophila LGR2 receptor cAMP signaling | HEK293 LGR2, CRE-luciferase, bursicon-stimulated, 4 h | inhibition, % at 9.99 µM | 380,000 compounds, 0.35% hits | AID 720647;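 active = drop in luminescence signal, shown as inhibition above about 50% in the replicate tests, limit read from the data, passing the limit was not always enough; inconclusive = probably only some replicates passing the limit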;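 also: agonist challenge used bursicon conditioned medium at about half maximal strength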
# TWEAK Fn14 block – TWEAK-Fn14 signaling inhibition; TWEAK-stimulated Fn14 reporter cells, luciferase luminescence, 8 h; inhibition, % at 10 µM; 360,000 compounds, 2% hits; in the data active = inhibition above about 50%
# HSP90 inh – blocks HSP90-mediated luciferase refolding in reticulocyte lysate | Rabbit reticulocyte lysate, luciferase refolding luminescence, 3 h | inhibition, % at 5.6 µM | 290,000 compounds, 0.91% hits | AID 1789;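 active = inhibition above the screen-wide mean plus 3 SD, computed separately per campaign, cut at about 16% in these data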;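 also: 0% = DMSO wells and 100% = 60 µM geldanamycin wells; inhibitors lower the luminescence because luciferase stays unfolded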
# TROY NFkB inh – blocks TROY-dependent signaling in reporter cells; Q293 LMP1-TROYcd NF-kB luciferase reporter, 4 h; inhibition, % at 10 µM; 360,000 compounds, 0.98% hits; AID 1347056;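 active = compounds whose plate-normalised and pattern-corrected inhibition of the luciferase reporter signal at the single screening dose is 50% or more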
# * = called active by the depositor; ? = inconclusive; . = no result given.
SMILES,LGR2 antag,TWEAK Fn14 block,HSP90 inh,TROY NFkB inh
COc1ccc(-c2cc(-c3ccccc3)c(C#N)c(S(C)(=O)=O)n2)cc1,.,-141.2,7.8,-58.9
Cc1cnc(NC(=O)C2CC(=O)N(c3ccc4c(c3)OCCO4)C2)s1 (stereo not drawn),22.6,29.7,.,-0.3
CN1C2=CC=CC=CC2=[N+](C)C12C=CC(=[N+]([O-])[O-])C=C2[N+](=O)[O-] (stereo not drawn),12.2,1.6,3.1,11.8
Cc1cc(C)c2[nH]c(=O)c(CN(Cc3cccs3)C(=S)NCc3ccco3)cc2c1,-13.4,63.9*,1.0,39.1
CN(CC1CCCO1)S(=O)(=O)c1ccc(C(=O)Nc2nc3cc4c(cc3s2)OCO4)cc1 (stereo not drawn),18.6,52.6*,-0.8,29.9
Cc1ccc(NS(=O)(=O)c2ccc(Cl)c(C(=O)Nc3ccccc3-c3nc4ccccc4[nH]3)c2)cc1C,-21.1,91.4*,-4.8,39.2
O=S(=O)(c1ccc2c(c1)OCCO2)N1CCC(c2nc3ccccc3s2)CC1,20.6,53.1*,5.8,43.2
Cc1ccc(C(=O)NCCn2cc(SCC(=O)Nc3nnc(C)s3)c3ccccc32)cc1,17.0,90.6*,50.0*,77.2*
CCOc1ccc(-c2nnc(-c3cccs3)o2)cc1,.,63.2*,9.0,21.7
O=C(OCC(=O)c1cccs1)c1ccccc1,.,-14.2,-3.0,-64.7
COc1ccc(OCC(=O)Nn2c(-c3ccc(C)cc3)nc3ccccc3c2=O)cc1,22.7,71.9*,-2.7,71.6*
CCOC(=O)CSc1nnc(NC(=O)c2cc([N+](=O)[O-])cc([N+](=O)[O-])c2)s1,-0.7,85.1*,4.1,66.3*
O=C(NCCn1cc(SCc2ccccc2F)c2ccccc21)c1c(F)cccc1F,.,62.2*,4.2,34.4
CO[C@@H]1CN(C)C(=O)c2cc(NC(=O)c3ccc4c(c3)OCO4)ccc2OC[C@@H](C)NC[C@@H]1C,5.0,.,.,.
COc1ccc(C#Cc2cnc3c(c2)C(=O)N([C@H](C)CO)C[C@@H](C)[C@@H](CN(C)CC2CC2)O3)cc1,-11.6,.,.,.
CC(=O)c1ccc(N2CCC(c3cc(-c4ccc(Cl)cc4Cl)n[nH]3)CC2)c([N+](=O)[O-])c1,.,88.2*,-4.1,49.5
CCNC(=O)C[C@@H]1CC[C@H]2[C@H](COc3ccc(NC(=O)Nc4cccc(C)c4)cc3C(=O)N2C)O1,3.3,.,.,.
CO[C@H]1CN(C)C(=O)c2ccc(NC(=O)C3CC3)cc2OC[C@@H](C)N(C(=O)C2CCCCC2)C[C@H]1C,5.8,.,.,.
C[C@H]1CCCCO[C@H](CN(C)C(=O)Cc2ccccc2)[C@@H](C)CN([C@@H](C)CO)C(=O)c2cc(NC(=O)Nc3ccc(F)cc3)ccc2O1,-13.9,.,.,.
O=C(Nc1ccc2c(c1)[C@H]1C[C@H](CC(=O)N3CCCCC3)O[C@@H](CO)[C@H]1O2)C1CCC1,-2.0,.,.,.
Cc1ccc2nc(-c3ccc(NC(=O)CSc4nc(N)cc(=O)[nH]4)cc3)sc2c1,-36.2,-7.4,-1.8,-18.7
CCNC(=O)C[C@@H]1CC[C@@H]2[C@H](COC[C@H](O)CN2C(=O)Nc2c(C)noc2C)O1,-3.3,.,.,.
Cc1cccc(C(=O)Nc2ccc3c(c2)ncn3C)c1,-84.3,16.6,1.1,-24.6
COc1cc(-c2nc(C(=O)NCC3CCCO3)cc3c2[nH]c2ccccc23)cc(OC)c1OC (stereo not drawn),22.8,59.3*,0.1,-8.1
Cc1cc(OCc2cc(C(=O)N3CCC(Oc4cccnc4)CC3)no2)cc(C)c1Cl,19.4,26.9,3.4,50.5*
SMILES,LGR2 antag,TWEAK Fn14 block,HSP90 inh,TROY NFkB inh
CCN(CC)S(=O)(=O)c1cccc(C(=O)Nc2nc3cc4c(cc3s2)OCCO4)c1,3.3,94.8*,-0.8,61.3*
CCOc1ccc(C(=O)Nc2nnn(CC)n2)cc1,.,16.2,16.3*,-25.0
O=C1C=C(c2c(O)ccc3ccccc23)c2ccccc2C1=O,95.0*,101.9*,.,48.6
OCc1cccc(-c2cnc3c(Nc4cccc(OC(F)(F)C(F)F)c4)nccn23)c1,65.5*,57.2*,.,42.5
C[C@@H]1CCCCO[C@@H](CN(C)C(=O)Nc2ccccc2)[C@H](C)CN([C@@H](C)CO)C(=O)c2cc(NC(=O)c3ccncc3)ccc2O1,12.4,.,.,.
C[C@H](CO)N1C[C@H](C)[C@@H](CN(C)C(=O)Cc2ccncc2)Oc2cc(C#CC3CCCC3)ccc2S1(=O)=O,5.7,.,.,.
COc1cc(OC)c(OC)cc1/C=C/C(=O)c1ccc(NS(=O)(=O)c2ccc(C)cc2)cc1,25.2,61.5*,-1.5,35.7
CC(C)c1ccc(C2NC(=O)NC3=C2CCc2ccccc23)cc1 (stereo not drawn),.,76.3*,-0.1,54.9*
O=C(N/N=C/c1c[nH]c2ccccc12)c1cc(-c2ccc(-c3ccccc3)cc2)n[nH]1,.,66.8*,13.5,8.5
Cc1cccc(S(=O)(=O)N2C[C@H](O)COC[C@@H]3O[C@@H](CC(=O)Nc4ccc(-c5ccccc5)cc4)CC[C@H]32)c1,16.7,.,.,.
CC=Cc1ccc2n(c1=O)C[C@@H]1[C@@H](CO)[C@H](C(=O)NC3CCCC3)N(C(=O)C3CCC3)[C@H]21 (mixture of isomers),-9.0,.,.,.
O=C(Cc1ccccc1)N1CC[C@@H]2[C@H]1c1cc(-c3ccccc3)ccc1N[C@@H]2CO,-17.0,.,.,.
C=CC(=O)N1C/C(=C/c2ccc(F)cc2)C(=O)/C(=C\c2ccc(F)cc2)C1,100.9*,105.9*,.,78.6*
CC(C)NC(=O)c1cc(C(=O)c2cc(Cl)ccc2O)coc1=N,.,68.7*,5.8,20.6
